Screens from PubChem.
Pf growth 48h – Primary qHTS for delayed death inhibitors of the malarial parasite plastid, 48 hour incubation. P. falciparum luciferase growth in erythrocytes, 48 h. Potency, µM (doses to about 28.7 µM), without a hit: at the top dose activity change, negative = inhibition, hits mostly inhibitors. 310,000 tested, 5.9% active; further: potency means the concentration at half of the fitted maximal effect; on the % scale 0 is the no-effect control and ±100 the full control effect
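In quantitative HTS format, infected erythrocytes bearing luciferase-reporter parasites were treated for a single generation at 37 C. Luminescence after adding detection reagent served as the growth measure.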
HCV inhibitor – qHTS Assay for Inhibitors of Hepatitis C Virus (HCV). Huh7.5.1 HCVcc-Cre infection, luciferase reporter, 44 h. Potency, µM (titrated, usually from 41.8 µM), for inactives: top-dose activity change, negative = inhibition, hits mostly inhibitors. 340,000 tested, 3.4% active. AID 651820, 2012; further: potency means the concentration at half of the fitted maximal effect; on the % scale 0 is the no-effect control and ±100 the full control effect
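Cells (1,000/well) were plated 4 h before compound, then infected with HCVcc-Cre virus (~0.5 moi). After 44 h further culture, infection was read as luciferase luminescence following a 15 min substrate incubation at room temperature.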
SARS PLP yeast – qHTS of Yeast-based Assay for SARS-CoV PLP. Potency, µM (series often up to 32.9 µM), for inactives: top-dose activity, positive = growth rescue, most hits filed as activators. S. cerevisiae expressing SARS-CoV PLpro, growth rescue. 330,000 tested, 0.19% active. AID 485353, 2010; calls by dose curve; further: potency means the concentration at half of the fitted maximal effect; 0% is about no effect; nearly all actives have a fitted effect of over 55% in size
Sm TGR inh – qHTS Assay for the Inhibitors of Schistosoma Mansoni Peroxiredoxins | 360,000 tested, 3% active | purified TGR, DTNB reduction, TNB absorbance 405 nm | Potency, µM (titrated, usually from 114 µM), without a hit: top-dose activity change, negative = inhibition, most hits filed as inhibitors; further: potency means the concentration at half of the fitted maximal effect; on the % scale 0 is the no-effect control and ±100 the full control effect; nearly all actives have a fitted effect of over 60% in size
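TGR 20 nM + NADPH 100 uM (dispensed conc.), cpd preinc 15 min RT; start with NADPH (500 uM addition) then DTNB (15 mM addition). Kinetic TNB absorbance, 405 nm filter. Four-parameter Hill fit across titration.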
Pf growth 96h – Primary qHTS for delayed death inhibitors of the malarial parasite plastid, 96 hour incubation; AID 504834, 2011; Potency, µM (titrated, usually from 28.7 µM), for the others: at the top dose activity change, negative = inhibition, most hits filed as inhibitors; P. falciparum luciferase reporter growth, 96 h; 320,000 tested, 6.9% active; further: potency means the concentration at half of the fitted maximal effect; on the % scale 0 is the no-effect control and ±100 the full control effect
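Cell-based qHTS: luciferase-tagged P. falciparum in erythrocytes (2% hematocrit, 0.05% parasitemia final) incubated with compounds for 96 hours, 37 C, 5% CO2; luciferase detection reagent then added and luminescence measured.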
HCMV inh – qHTS Assay for inhibitors of the human cytomegalovirus (HCMV); HFF cells, HCMV-luciferase reporter, 72 h; active compounds read low; activity change, negative = inhibition, % at 57.5 µM; 410,000 tested, 4.5% active; in the data active means activity change below about -60%; inconclusive means no clear call, values can overlap the other calls; inactive means above about -39%; further: on the % scale 0 is the no-effect control and ±100 the full control effect
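Two compound doses tested in HFFs infected with HCMV-luciferase, MOI 1 PFU/cell, 72 h at 37C. Lysate luminescence read with OneGlo; data normalized against buffer-only and 10uM Salinomycin inhibitor controls.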
* = called active by the depositor; ? = inconclusive; · = not tested or not shown; [ ] = another dose, or the depositor's remark. Only some compounds are listed: those with a hit (about 15% of all), similar ones and a draw of the others. Unless noted, the call rests on the fitted dose curve; in most records, active means well fitted curve in the direction sought with a large enough effect; inconclusive means small, poorly fitted or top-dose-only effect, or another doubt; inactive means no such curve, though single readings can be large; an effect the other way counts as inactive or inconclusive.

SMILES | Pf growth 48h | HCV inhibitor | SARS PLP yeast | Sm TGR inh | Pf growth 96h | HCMV inh
CC(C)Cc1nc(N2CCN(C(=O)c3ccccc3)CC2)c(C#N)c2c1CCC2 | ? | 11µM* | 4% | -9% | ? | ?
COc1ccc(C(CNC(=O)c2oc3ccc(OC)cc3c2C)N2CCCC2)cc1 (stereo not given) | 8.3µM* | ? | 0% | -7% | 9.3µM* | -16
COc1ccc(C(=O)NC2CCCc3ccccc32)cc1OC1CCN(C(C)=O)CC1 (stereo not given) | -44% | 0% | 6% | 6% | ? | -20
O=C(O)Cn1nc(-c2ccc(Cl)cc2)ccc1=O | 3%[0.00184 µM] | 11% | 2% | -15% | 13µM* | 20
CC(C)Oc1ccc(Nc2cc3c(cn2)cc(-c2cccc(C(F)(F)F)c2)n3C)cc1 | · | · | · | · | · | -5
O=C(O)CCc1ccc(S(=O)(=O)Nc2ccccc2C(=O)NCCc2ccccc2)cc1 | 135% | 9% | -6% | -17% | 169% | 27
COc1ccc(/C=C2/CCc3ccccc3C2=O)cc1CN1CCOCC1 | 31% | ? | 2% | -2% | -18% | -12
CCOc1ccccc1CNC(=O)c1ccc(NC(=O)C2=C(C)OCCS2)cc1 | ? | ? | -4% | 0% | 6.6µM* | -30
COC(=O)c1[nH]c2cc(C)ccc2c1NC(=O)CN1CCN(c2ccccc2OC)CC1 | ? | 10µM* | -11% | -11% | ? | -13
Cc1nc2ccc([N+](=O)[O-])cc2c(=O)n1Cc1ccc(Br)cc1 | 4% | ? | -9% | -4% | 3.3µM* | 86
CCCCN(CC)C(=O)c1ccc2c(c1)NC(=O)c1ccccc1S2 | · | · | · | 0% | · | -4
NC(N)=N/N=C/c1ccc(OS(=O)(=O)c2ccccc2)cc1 | 2.1µM* | ? | 3% | 4% | -14% | -82*
C=CCn1c(SCC(=O)c2ccc(O)c(O)c2)nnc1-c1cccc(OC)c1 | ? | ? | 1% | ? | ? | 24
O=C(Nc1ccc(Nc2ccccc2)cc1)c1ccc(Cl)c([N+](=O)[O-])c1 | 2% | 0% | -13% | 0% | ? | -31
COc1cccc(CN2CCNC(=O)C2CC(=O)N(C)CCC2CCOCC2)c1OC (stereo not given) | -12% | · | 2% | 25µM* | -12% | 21
Cc1ccc(Nc2nnc(SC3CCOC3=O)s2)cc1 (stereo not given) | 0% | ? | 5% | -21% | 37% | 0
CC(C)(CN1CCNCC1)NS(=O)(=O)c1ccc(Cl)cc1 | 9.3µM* | 4µM* | -8% | -25% | ? | -32
CCC(C)N(C(=O)c1csnn1)C(C(=O)NC1CCCC1)c1ccccc1F (stereo not given) | -4% | 16% | -2% | -10% | 0% | 8
Cc1nnc(NC(=O)CC(NC(=O)C(F)(F)F)c2ccccc2)s1 (stereo not given) | 16% | 6% | 21% | 3% | -1% | 44
Cc1ccc(-c2ccc(=O)n(CC(=O)Nc3ccc(C)cc3Cl)n2)cc1 | · | · | · | 2% | · | 4
Cc1ccc(C(=O)CCS(=O)(=O)c2ccc(Br)cc2)cc1 | -5% | 10% | 1% | 0.4µM* | 32% | 32
CCOc1ccc(CCNC(=O)c2cccc(C#N)c2)cc1OCC | 10µM* | ? | 1% | -1% | ? | -20
O=C(O)CCc1ccc(-c2cccs2)n1CCC(=O)O | 7% | 17% | 11% | 7.1µM* | ? | 20
O=C(O)[C@H]1[C@H](CO)[C@H]2Cn3c(cccc3=O)[C@@H]1N2S(=O)(=O)c1ccccc1F | · | · | · | · | · | 32
COc1ccc(NC(=O)C2c3ccccc3OCC(=O)N2C2CC2)cc1 (stereo not given) | · | · | · | · | · | 13
SMILES | Pf growth 48h | HCV inhibitor | SARS PLP yeast | Sm TGR inh | Pf growth 96h | HCMV inh
Cc1c(C(C)(C)C)c(C=S)n2ccccc12 | · | -20% | 2% | 2.2µM* | 10µM* | -34
COc1ccc(-c2csc(N3CCN(c4cc(C)nc5ccccc45)CC3)n2)cc1OC | ? | 2.8µM* | -3% | · | ? | -112*
CC(O)(c1cccnc1)c1nc(-c2ccc(F)c(Cl)c2)cs1 (stereo not given) | · | · | · | · | · | 2
CCCC[C@@H](C)C[C@@H](C)C(=O)N(C)[C@@H](CC(C)C)C(=O)N[C@H](C(=O)N(C)[C@H](C(=O)N1C[C@@H](O)C[C@H]1C(=O)N1C(=O)C=C[C@@H]1C)C(C)C)C(C)OC(C)=O (stereo not given in full) | · | 4µM* | 0% | · | · | ·
Cc1cccc(S(=O)(=O)NC(=O)C2(C)CCN2C(=O)Cc2ccc(-c3ccccc3)cc2)c1 (stereo not given) | · | · | · | · | · | -15
CCOP(=O)(OCC)/C(=N/OC(=O)c1ccc(Cl)cc1Cl)C(N)=O | 1% | 7% | 0% | 6.3µM* | 13% | 55
Cc1nc(COC(=O)c2ccc(CO)cc2)cs1 | 2% | 0% | -1% | 4% | 62% | 17
O=C(CN1C(=O)C2CCCN2c2ncc(Cl)cc21)NCc1ccc2c(c1)OCO2 (stereo not given) | 9.3µM* | ? | 8% | -28% | 23% | -13
COc1ccc(C(C)(O)c2nc(-c3cccc(C(F)(F)F)c3)cs2)cc1 (stereo not given) | · | · | · | · | · | -67*
O=C(CSc1ncnc2[nH]ncc12)Nc1nc(-c2ccc(F)c(F)c2)cs1 | -11% | ? | -6% | -4% | 14% | -90*
O=C(O)c1cccc(S(=O)(=O)Nc2ccc3c(c2)CCC3)c1 | 39% | 14% | 5% | -13% | 4.1µM* | 18
Cc1cc2oc(=O)c(CC(=O)NCCCN(C)C)c(C)c2c2occ(C(C)(C)C)c12 | 2.6µM* | 10µM* | -1% | ? | 1.9µM* | ·
CC1=NN(C(=O)c2ccccc2)C(O)(c2ccc(Br)cc2)C1 (stereo not given) | ? | ? | -2% | 4% | 3.7µM* | 8
